Data taken from the supplement of paper PMC10646978.
± gives the standard deviation.

Legend:
Conditions in all cases: modulator concentration 10 µM
[1] = test system: RAW-Dual (murine macrophage reporter line); assay: NF-kB reporter (SEAP) activity fold change vs agonist alone; higher = enhanced NF-kB activity
Procedure, shortened: (§1)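 RAW-Dual murine macrophage reporter cells were plated at 50 000 per well in 384-well plates, pin-transferred compound to 10 μM final, and pre-incubated for 1 hour at 37 °C before a PRR agonist was added and the cells incubated overnight. NF-κB activity was read from supernatant SEAP with QUANTI-Blue at 620 nm absorbance, and IRF activity from Lucia luciferase with QUANTI-Luc by luminescence. Each signal was expressed as fold change by dividing by the mean agonist-only control on the same plate. Two replicate plates were averaged, with errors obtained by propagation.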

[2] = test system: RAW-Dual (murine macrophage reporter line); assay: IRF reporter (Lucia luciferase) activity fold change vs agonist alone; higher = enhanced IRF activity
Procedure, shortened: as §1

[3] = test system: RAW-Dual (murine macrophage reporter line); assay: viability score (confluency relative to resting cells, overnight) (fraction); higher = more viable, active = viable (0.7 or more)
Procedure, shortened: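 Compound was added at a final 10 μM to RAW-Dual macrophages in 384-well plates and left overnight. Confluency was imaged with IncuCyte, and two masks were generated in IncuCyte software over all imaged wells. Each viability score is confluency relative to resting cells, and a compound met the cutoff only when both masks were above 70% of resting cells.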

[4] = agonist: CpG ODN 1826 0.5 ug/mL

Structure (SMILES)	NF-kB reporter [1, 4]	NF-kB reporter ([1]; agonist: LPS 0.1 ug/mL)	NF-kB reporter ([1]; agonist: MPLA […])	IRF reporter ([2]; agonist: 3'3'-cGAMP 10 ug/mL)	IRF reporter ([2]; agonist: LPS 0.1 ug/mL)	IRF reporter ([2]; agonist: MPLA […])	viability score [3]
Cc1cc(-c2ccc(NC(=O)c3ccc([N+](=O)[O-])cc3)c(C)c2)ccc1NC(=O)c1ccc([N+](=O)[O-])cc1	0.994 ± 0.067	0.988 ± 0.06	0.928 ± 0.064	0.966 ± 0.057	1.26 ± 0.08	1.15 ± 0.27	0.999 (active)
CC1(C)CC(=O)C2=C(C1)OC(N)=C(C#N)C2c1ccccc1C(F)(F)F (centres undefined)	1.01 ± 0.073	1.09 ± 0.074	1.06 ± 0.14	0.999 ± 0.059	1.22 ± 0.086	1.26 ± 0.29	0.994 (active)
NC(=O)OCC(COC(N)=O)c1ccccc1	1.06 ± 0.079	1.02 ± 0.05	1.04 ± 0.095	1.16 ± 0.26	0.945 ± 0.062	0.94 ± 0.11	1 (active)
Cc1nc(NC(=O)N2CCC[C@H]2C(N)=O)sc1-c1ccnc(C(C)(C)C(F)(F)F)c1	0.626 ± 0.034	0.894 ± 0.072	1.6 ± 0.66	0.916 ± 0.066	1.18 ± 0.24	1.32 ± 0.33	1.02 (active)
CC(C)(C)c1ccc(=O)n(CC2CN(S(C)(=O)=O)C2)n1	0.983 ± 0.097	1.13 ± 0.095	0.918 ± 0.092	1.02 ± 0.058	1.15 ± 0.1	1.1 ± 0.34	1.01 (active)
NCCNc1ccc(NCCN)c2c1C(=O)c1ccncc1C2=O.O=C(O)/C=C\C(=O)O.O=C(O)/C=C\C(=O)O	0.917 ± 0.04	1 ± 0.085	1.13 ± 0.066	1.02 ± 0.049	1.36 ± 0.29	1.66 ± 0.55	0.97 (active)
CS(=O)(=O)NCc1cccc(Oc2ccc(F)cc2)c1	1.03 ± 0.066	0.955 ± 0.079	0.997 ± 0.029	1.1 ± 0.046	0.992 ± 0.061	1.03 ± 0.1	0.997 (active)
COc1ccc2oc(=O)c(-c3csc(NC(=O)C=CC(=O)O)n3)cc2c1	1.09 ± 0.099	0.895 ± 0.086	0.985 ± 0.027	0.353 ± 0.017	0.938 ± 0.11	0.844 ± 0.13	0.959 (active)
O=C(c1ccccc1)C1OC1(CBr)c1ccccc1 (centres undefined)	1.06 ± 0.06	0.76 ± 0.052	0.663 ± 0.039	0.0937 ± 0.0033	0.69 ± 0.072	0.913 ± 0.17	0.833 (active)
CS(=O)(=O)N(CC(=O)Nc1ccccc1Br)c1ccc(Cl)c(C(F)(F)F)c1	0.796 ± 0.13	0.971 ± 0.076	0.77 ± 0.072	1.15 ± 0.055	1.13 ± 0.23	1.2 ± 0.15	0.999 (active)
CC(C)OC(=O)c1c(NC(=O)C2CC=CCC2C(=O)O)sc2c1CCCC2 (centres undefined)	0.92 ± 0.12	0.999 ± 0.056	0.901 ± 0.054	0.965 ± 0.024	1.29 ± 0.18	1.14 ± 0.28	1.01 (active)
CCC(C(=O)N1CCN(CCn2ccnc2-c2ccccc2)CC1)c1ccccc1 (centres undefined)	0.982 ± 0.17	0.999 ± 0.14	1.24 ± 0.076	1 ± 0.13	1.04 ± 0.24	0.956 ± 0.4	0.984 (active)
CC(C)c1cc(C(=O)N2Cc3ccc(CN4CCN(C)CC4)cc3C2)c(O)cc1O	0.0684 ± 0.0053	0.106 ± 0.0088	0.311 ± 0.052	0.509 ± 0.3	0.971 ± 0.37	0.991 ± 0.44	0.762 (active)
CCNc1cc(C)nc(Nc2ccc(NC(=O)c3ccc(OC)c(OC)c3)cc2)n1	0.118 ± 0.0094	1.32 ± 0.11	1.74 ± 0.17	0.72 ± 0.023	1.19 ± 0.18	1.29 ± 0.27	0.977 (active)
CC(O)Cn1cnc2c1c(=O)n(C)c(=O)n2C (centres undefined)	1.06 ± 0.082	1.06 ± 0.065	1.01 ± 0.036	0.99 ± 0.07	0.972 ± 0.11	0.957 ± 0.11	0.998 (active)
CC(Oc1cccc(Cl)c1)C(=O)Nc1nncs1 (centres undefined)	0.999 ± 0.082	0.972 ± 0.054	0.967 ± 0.058	0.947 ± 0.023	1.28 ± 0.18	1.05 ± 0.2	1.01 (active)
NC(=O)CSc1nc(O)cc(=O)n1-c1ccccc1F	0.987 ± 0.16	1.06 ± 0.088	1.09 ± 0.11	0.978 ± 0.048	1.39 ± 0.26	1.23 ± 0.13	1.01 (active)
Cl.Cl.O=C(O)COCCN1CCN([C@H](c2ccccc2)c2ccc(Cl)cc2)CC1	1.07 ± 0.082	1.06 ± 0.052	1.01 ± 0.047	0.94 ± 0.057	0.905 ± 0.035	0.97 ± 0.13	1 (active)
CC1(C)OC(=O)C(=Cc2ccc(I)o2)C(=O)O1	0.595 ± 0.069	1.01 ± 0.069	0.887 ± 0.17	0.589 ± 0.049	1.02 ± 0.18	0.877 ± 0.26	1.01 (active)
N#Cc1c(N=Cc2ccc(O)cc2)sc2c1CCCC2	0.688 ± 0.055	0.94 ± 0.069	0.979 ± 0.11	0.713 ± 0.049	1.17 ± 0.22	1.23 ± 0.24	0.997 (active)
O=C(Nc1cc(C(F)(F)F)cc(C(F)(F)F)c1)c1ccc([N+](=O)[O-])cc1	0.977 ± 0.09	1.03 ± 0.14	1.02 ± 0.063	0.998 ± 0.03	1.42 ± 0.14	1.05 ± 0.075	1.01 (active)
Cc1c(C(=O)OC(C)C)sc(NC(=O)C(C)(C)C)c1C(=O)OC(C)C	0.823 ± 0.081	0.908 ± 0.044	1.09 ± 0.099	1 ± 0.06	1.56 ± 0.095	1.77 ± 0.16	0.985 (active)
O=S(=O)(c1cccc2ccccc12)n1nnc2ccccc21	1.01 ± 0.092	1.03 ± 0.068	1.05 ± 0.08	1.09 ± 0.29	1.04 ± 0.065	0.995 ± 0.067	1 (active)
CC(C)Oc1cccc(C(=O)NC(=S)N2CCN(c3ccc([N+](=O)[O-])cc3)CC2)c1	0.83 ± 0.064	0.943 ± 0.053	1.09 ± 0.1	0.829 ± 0.038	1.19 ± 0.089	1.34 ± 0.15	1.02 (active)
CSCCC(NC(=O)C(=Cc1ccccc1)NC(=O)c1ccco1)C(=O)O (centres undefined)	0.764 ± 0.066	0.842 ± 0.054	0.936 ± 0.081	1.05 ± 0.05	1.33 ± 0.081	1.49 ± 0.14	1 (active)
NC(=O)c1ccc(I)c([N+](=O)[O-])c1	0.743 ± 0.25	0.842 ± 0.23	0.828 ± 0.046	0.678 ± 0.024	0.905 ± 0.32	1 ± 0.13	0.981 (active)
Cc1onc(-c2ccccc2)c1-c1ccc(S(N)(=O)=O)cc1	1.64 ± 0.26	1.08 ± 0.4	1.25 ± 0.3	1.02 ± 0.031	1.02 ± 0.2	0.898 ± 0.11	0.98 (active)
